Laboratory results published in PubChem BioAssay AID687010 (National Center for Advancing Translational Sciences (NCATS), 2013).
Active and inactive are the calls of the source.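 The calls were made as follows: active = a significant rise in survival of treated spinal muscular atrophy model mice compared with vehicle-treated controls; inactive = no significant rise in survival.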

test: Extended Characterization of SMN2 Inhibitors: Survival Studies; conditions: SMNdelta7 SMA mice, 50 mg/kg i.p. twice daily
Description: Spinal muscular atrophy (SMA) is caused by insufficient levels of the survival motor neuron protein SMN. The SMN locus on chromosome 5q13 contains two inverted copies of SMN called SMN1 and SMN2 which are 99% identical at the amino acid level. SMN1 is a fully functional protein and SMN2 skips exon 7 90% of the time. Skipping of exon 7 produces non-functional protein product. 10% of the SMN2 protein includes exon 7 and is fully functional. In the SMA disease state, mutations in the SMN1 locus are the cause of the disease state. Because only 10% of SMN2 is of the fully functional form, it is not sufficient to overcome the deficiency produced by the loss of the SMN1 product. A therapy that either increase the amount of SMN2 product made or to increase the inclusion of exon 7 has been proposed for the treatment of SMA. We have previously filed a probe report and have now done further SAR and further characterized the resulting compounds in mice studies. […]
Studies were approved by the National Institute of Neurological […] and Stroke Animal Care Committee and performed in accordance with the National Institutes of Health Guide for the Care and Use of Laboratory Animals. […] For survival studies, litters were maintained and kept with the mother until P21, after which if any SMA pups survived they were weaned and continued to be monitored.

SMILES	outcome
O=C(O)C1CCN(c2ncc(-c3ccc4c(c3)OCCCO4)s2)CC1	active; yes
